Test results as given in PubChem BioAssay (NCATS).
Inconclusive results are not listed. Values without a mark were called inactive. The call rests on the fitted dose curve; in most records, active means well fitted inhibition curve with a large enough effect; inconclusive means small, poorly fitted or top-dose-only effect; inactive means no such curve, though single readings can be large or run the other way.

assay: qHTS assay for measurement of the activity of small molecule inhibitors on Zika virus induced Caspase-3 activity in human iPSC derived neural progenitor cells (hNPCs) (AID 1224857); conditions: hNPCs ZIKV-induced caspase-3/7, Caspase-Glo luminescence, 6 h; series mostly up to 45.7 µM; activity change, negative = inhibition: at the top concentration; further: % of control where 0% means no effect; nearly all actives have a fitted effect of over 65% in size
Summary of the method: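 Values are percent inhibition of virus-induced caspase-3/7 signal, scaled between uninfected cells and ZIKV-infected cells. Infection used 2 FFU/cell for 6 h after 1 h compound exposure.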

Structure (SMILES)	activity change, negative = inhibition [%]
COc1cc(O)c(C(=O)c2ccccc2)cc1S(=O)(=O)O	-4.38
CCC(C(=O)OCCOCCN(CC)CC)c1ccccc1 (stereo unspecified)	-11.2
CC(=O)Nc1ccc(S(=O)(=O)Nc2ccc([N+](=O)[O-])cc2)cc1	1.56
OC(C#CCN1CCCC1)(c1ccccc1)c1ccccc1	37.9
CO[C@]12C[C@@H](COC(=O)c3cncc(Br)c3)CN(C)[C@@H]1Cc1cn(C)c3cccc2c13	29.7
CN1CCN(c2cc3c(cc2F)c(=O)c(C(=O)O)cn3-c2ccc(F)cc2)CC1	-0.554
